Assay [1] in a line: optical density shifts of acrAB sulA E. coli – strain DRC41, OD650, 48 h, E. coli filamentation inducer project, primary screen (AID 1152).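 Further: E. coli MC1000 strain DRC41 lacking acrAB efflux pump and sulA.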 The settings on record: higher = more signal, called active from +8 up or from −8 down.
The nature of assay [2]: probe aLefty1 binding on compound microarray – biochemical, small-molecule microarray, 635/667 nm fluorescence, primary screen (AID 1153).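 Further: score merges spot fluorescence with signal-to-noise ratio from the scanned slide images.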 The note with it: higher = more signal.
A short description of assay [3]: plasmodial surface anion channel blockers, osmotic lysis – cell-based, P. falciparum Indochina, OD700, 1 h, primary screen (AID 1154). The settings on record: P. falciparum Indochina infected RBC osmotic lysis, higher = more signal, called active from +8 up or from −8 down.
A short description of assay [4]: plasmodial surface anion channel blockers, osmotic lysis – cell-based, P. falciparum Indochina, OD700, 2 h, primary screen (AID 1155).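 Further: lysis reports solute entry through the parasite surface anion channel PSAC.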 The note with it: P. falciparum Indochina infected erythrocytes, higher = more signal, called active from +8 up or from −8 down.
Assay [5] is described as follows: changes in parasitized red cell lysis, either direction – P. falciparum Indochina, OD700, 3 h, PSAC antagonist project, primary screen (AID 1156). The settings on record: P. falciparum-infected erythrocytes, osmotic lysis, higher = more signal, called active from +8 up or from −8 down.
Assay [6] can be described thus: plasmodial surface anion channel blockers, osmotic lysis – cell-based, P. falciparum Indochina, OD700, 18 h, primary screen (AID 1157). The note with it: P. falciparum Indochina infected erythrocytes, osmotic lysis OD700, 18 h; higher = more signal, called active from +8 up or from −8 down.
Assay [7] in a line: S6 kinase pathway phospho-S6 level changes – cell-based, A549, cytoblot, luminescence, serum-stimulated, primary screen (AID 1158).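 Further: serum-stimulated A549 lung adenocarcinoma cells; signal is phosphorylated S6 detected by cytoblot immunostaining with HRP secondary.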 The settings on record: 5 h, higher = more signal.
Assay [8] addresses NADPH oxidase 2 (Homo sapiens) (UniProt P04839). In words: compounds shifting NOX2 Amplex Red fluorescence – cell-based, HEK293-NOX2, PMA-stimulated, NOX inhibitor project, primary screen (AID 1159). Further: test concentration not given here. The note with it: 45 min, higher = more signal, called active from +8 up or from −8 down.
Assay [9] concerns the target NADPH oxidase 4 (Homo sapiens) (UniProt Q9NPH5). In words: compounds shifting NOX4 Amplex Red fluorescence – cell-based, HEK293-NOX4, tetracycline-induced, NOX inhibitor project, primary screen (AID 1160). The note with it: HEK293-NOX4, Amplex Red H2O2 fluorescence, 45 min; higher = more signal, called active from +8 up or from −8 down.
Assay [10] deals with NADPH oxidase 5 (Homo sapiens) (UniProt Q96PH1). As to the kind of experiment: compounds shifting NOX5 Amplex Red fluorescence – cell-based, HEK293-NOX5, NOX inhibitor project, primary screen (AID 1161). The note with it: HEK293-NOX5, ionomycin, 45 min, higher = more signal.
Chain of NADPH oxidase 5 (Homo sapiens) (Q96PH1 whole entry, looked up): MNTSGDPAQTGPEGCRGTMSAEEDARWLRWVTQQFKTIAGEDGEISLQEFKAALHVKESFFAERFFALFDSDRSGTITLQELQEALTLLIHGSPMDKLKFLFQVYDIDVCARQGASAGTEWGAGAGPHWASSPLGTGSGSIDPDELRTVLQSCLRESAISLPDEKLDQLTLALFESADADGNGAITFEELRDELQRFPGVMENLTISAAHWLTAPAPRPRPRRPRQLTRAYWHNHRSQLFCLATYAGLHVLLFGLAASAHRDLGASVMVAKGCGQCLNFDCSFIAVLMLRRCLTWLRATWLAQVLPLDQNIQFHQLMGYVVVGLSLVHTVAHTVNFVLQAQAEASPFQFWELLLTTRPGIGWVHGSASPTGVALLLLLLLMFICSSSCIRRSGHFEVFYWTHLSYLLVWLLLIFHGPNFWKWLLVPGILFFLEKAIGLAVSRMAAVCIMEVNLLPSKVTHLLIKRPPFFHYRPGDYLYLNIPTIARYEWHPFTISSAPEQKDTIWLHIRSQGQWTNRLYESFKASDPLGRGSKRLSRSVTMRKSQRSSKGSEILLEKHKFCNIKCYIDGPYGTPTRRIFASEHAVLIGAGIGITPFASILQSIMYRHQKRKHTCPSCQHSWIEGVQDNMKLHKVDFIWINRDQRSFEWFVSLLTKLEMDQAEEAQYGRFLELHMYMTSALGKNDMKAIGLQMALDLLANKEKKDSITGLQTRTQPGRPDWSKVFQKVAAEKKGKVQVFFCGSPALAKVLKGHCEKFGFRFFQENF
A short description of assay [11]: compound effects on lung adenocarcinoma cell viability – A549, calcein-AM fluorescence, 48 h, basal, profiling panel (AID 1162). Further: test concentration not given here. The settings on record: higher = more signal.
Assay [12] is described as follows: compound effects on differentiated 3T3-L1 adipocyte viability – cell-based, 3T3-L1 adipocytes, calcein-AM fluorescence, 48 h, basal, profiling panel (AID 1163). Further: test concentration not given here. The note with it: 3T3-L1 adipocytes viability, higher = more signal.
The nature of assay [13]: compound effects on hepatocellular carcinoma cell viability – HepG2, calcein-AM fluorescence, 48 h, basal, profiling panel (AID 1164). Further: test concentration not given here. The note with it: higher = more signal.
Assay [14] in a line: compound effects on multiple myeloma cell viability – MM1S, calcein-AM fluorescence, 48 h, basal, profiling panel (AID 1165).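 Further: viability of MM1S multiple myeloma cells under basal unstimulated conditions; test concentration not given here.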 The note with it: higher = more signal.
The nature of assay [15]: calcein-AM signal in unstimulated myeloma cells – cell-based, calcein-AM fluorescence, 48 h, PK04 Diversity Set, profiling panel (AID 1166).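 Further: cells grown under basal conditions without added stimulus; test concentration not given here.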 The settings on record: RPMI8226 myeloma viability, higher = more signal.
The nature of assay [16]: JC-1 mitochondrial signal, unstimulated HepG2 cells – cell-based, JC-1 fluorescence, 24 h, 100 nL compound, profiling panel (AID 1167). Further: test concentration not given here. The note with it: HepG2 mitochondrial potential, higher = more signal.
Assay [17] is described as follows: JC-1 mitochondrial signal, unstimulated adipocytes – cell-based, JC-1 fluorescence, 3T3-L1 adipocytes, 24 h, 100 nL compound, profiling panel (AID 1168). Further: test concentration not given here. The note with it: JC-1 mitochondrial fluorescence, higher = more signal, called active from +8 up or from −8 down.
Assay [18] can be described thus: JC-1 mitochondrial signal, unstimulated myeloma cells – cell-based, JC-1 fluorescence, RPMI8226, 24 h, 100 nL compound, profiling panel (AID 1169). Further: test concentration not given here. The settings on record: JC-1 mitochondrial potential fluorescence, higher = more signal.
The nature of assay [19]: JC-1 mitochondrial signal, unstimulated MM1S myeloma – cell-based, JC-1 fluorescence, 24 h, 100 nL compound, profiling panel (AID 1170). Further: test concentration not given here. The settings on record: MM1S mitochondrial potential, higher = more signal.
Assay [20] is described as follows: resazurin metabolic signal in A549 cells – cell-based, resazurin fluorescence, 24 h, PK04 Diversity Set, profiling panel (AID 1171). Further: test concentration not given here. The note with it: A549 viability, higher = more signal, called active from +8 up or from −8 down.

The source made the active and inactive calls.

Chain of NADPH oxidase 2 (Homo sapiens) (P04839 whole entry, looked up): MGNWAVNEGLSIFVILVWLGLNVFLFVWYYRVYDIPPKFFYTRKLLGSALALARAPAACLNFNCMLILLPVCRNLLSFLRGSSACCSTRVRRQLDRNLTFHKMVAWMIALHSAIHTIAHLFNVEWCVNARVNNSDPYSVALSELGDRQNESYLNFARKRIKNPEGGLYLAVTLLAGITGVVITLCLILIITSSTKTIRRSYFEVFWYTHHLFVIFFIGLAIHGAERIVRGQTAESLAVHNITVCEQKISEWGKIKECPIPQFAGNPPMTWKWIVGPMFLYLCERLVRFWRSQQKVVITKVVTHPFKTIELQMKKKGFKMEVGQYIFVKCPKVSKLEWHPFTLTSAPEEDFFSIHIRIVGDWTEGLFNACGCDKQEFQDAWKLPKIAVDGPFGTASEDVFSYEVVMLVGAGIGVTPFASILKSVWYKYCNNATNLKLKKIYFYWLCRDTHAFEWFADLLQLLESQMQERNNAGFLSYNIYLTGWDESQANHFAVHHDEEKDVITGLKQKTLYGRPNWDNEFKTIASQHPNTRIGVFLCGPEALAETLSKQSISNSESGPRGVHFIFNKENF
Chain of NADPH oxidase 4 (Homo sapiens) (Q9NPH5 whole entry, looked up): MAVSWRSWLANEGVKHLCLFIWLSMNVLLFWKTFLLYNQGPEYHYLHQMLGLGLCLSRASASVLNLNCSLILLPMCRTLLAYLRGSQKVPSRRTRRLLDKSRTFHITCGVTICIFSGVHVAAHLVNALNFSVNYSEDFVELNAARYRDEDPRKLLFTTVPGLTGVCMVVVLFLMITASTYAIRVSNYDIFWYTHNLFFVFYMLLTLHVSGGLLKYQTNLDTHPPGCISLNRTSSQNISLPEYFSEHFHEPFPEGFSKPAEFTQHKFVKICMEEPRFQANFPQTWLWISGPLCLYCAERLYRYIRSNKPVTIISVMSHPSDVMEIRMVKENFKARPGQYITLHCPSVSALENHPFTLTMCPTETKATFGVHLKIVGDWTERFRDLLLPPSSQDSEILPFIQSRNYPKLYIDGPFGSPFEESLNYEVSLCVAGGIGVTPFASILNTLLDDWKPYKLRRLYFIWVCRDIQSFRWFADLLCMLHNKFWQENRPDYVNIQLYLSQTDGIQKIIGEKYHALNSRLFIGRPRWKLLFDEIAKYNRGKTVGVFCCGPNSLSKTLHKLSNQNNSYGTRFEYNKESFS

Take `C=C[C@H](C)[C@H](OC(=O)Nc1ccc(OC)cc1)c1ccc(OCCO)cc1`: the z-score in assay [1] is 0.566 (inactive); in assay [3], 12.4 (active); in assay [4], 1.76 (inactive); in assay [5] it was 0.193 (inactive); in [6], 0.746 (inactive); in assay [7], -0.196. Moreover, the z-score was -0.288 (inactive) in [8]; 0.436 (inactive) in assay [9]; -2.19 in assay [10]; 0.366 in [11]; -0.402 in assay [12]; 0.692 in assay [13]. Besides, the z-score in assay [14] is -0.412; in assay [15], -1.83; in [16], -0.569; in assay [17], 0.627 (inactive); in [18], -0.0376; in assay [19] it was 0.873. Further, the z-score in assay [20] was -0.262 (inactive). In assay [2], the composite z-score worked out at 0.126.
Consider `CCOC(=O)C1=C[C@@H](C(C)(C)C)N(S(=O)(=O)c2ccc(C)cc2)[C@H]1c1ccccc1`, for which the z-score is -0.492 (inactive) in [1]; -0.132 (inactive) in [3]; 0.457 (inactive) in assay [4]; -0.803 (inactive) in assay [5]; -0.0282 (inactive) in [6]; -0.667 in assay [7]. In addition, the z-score in assay [8] was -0.707 (inactive); in [9] it was -0.655 (inactive); in assay [10], -0.083; in assay [11], -1.42; in [12] it was -0.396; in assay [13], -2.27. The z-score was -2.95 in assay [14]; -3.35 in [15]; 3.49 in assay [16]; -0.243 (inactive) in assay [17]; -0.966 in assay [18]; -0.75 in assay [19]. The z-score in assay [20] is 1.62 (inactive). Besides, the composite z-score in assay [2] is 0.407.
Consider `COc1ccc([Si](C)(C)[C@H]2[C@H](CCO)O[C@@]3(C(=O)N(Cc4ccccc4)c4ccc(N5C(=O)c6ccccc6Oc6ccccc65)cc43)[C@@H]2C)cc1`, for which the z-score in assay [1] is 0.503 (inactive); in assay [3], 3.46 (inactive); in assay [4], 1.45 (inactive); in [5], 0.354 (inactive); in [6], 1.19 (inactive); in [7] it was 0.314. For the same compound, the z-score is -1.35 (inactive) in [8]; 1.42 (inactive) in assay [9]; 0.269 in [10]; -1.01 in [11]; 0.271 in assay [12]; -3.26 in assay [13]. Besides, the z-score is -1.7 in assay [14]; -3.51 in assay [15]; 0.0091 in [16]; -0.404 (inactive) in assay [17]; -0.896 in [18]; -1.53 in assay [19]. The z-score in assay [20] was -2.28 (inactive). The same compound displayed a composite z-score in assay [2] of 0.121.
As to `COCCOC(=O)N1C(=O)[C@@]2(c3ccccc31)[C@H](c1ccccc1OCCO)N1[C@H](c3ccccc3)[C@H](c3ccccc3)OC(=O)[C@H]1[C@@H]2C(N)=O`, the z-score in assay [1] is -0.714 (inactive); in assay [3], 3.59 (inactive); in assay [4], 1.18 (inactive); in assay [5] it was -0.463 (inactive); in [6], 0.689 (inactive); in [7], 0.231. Also, the z-score in assay [8] was 1.88 (inactive); in assay [9], 0.787 (inactive); in assay [10], 0.212; in assay [11], -1.59; in assay [12] it was 0.61; in assay [13], -1.85. The z-score was -3.32 in assay [14]; -4.57 in [15]; -0.88 in assay [16]; -0.27 (inactive) in assay [17]; -1.15 in assay [18]; -1.21 in assay [19]. Moreover, the z-score in assay [20] was -1.78 (inactive). Also, the composite z-score in assay [2] was determined as 0.221.
For `[N-]=[N+]=NCc1ccccc1[C@H]1OC(c2ccc(OCCCO)cc2)=N[C@@]1(CCS(=O)(=O)c1ccccc1)C(=O)NCc1ccccc1`, the z-score is 1.14 (inactive) in assay [1]; 25 (active) in assay [3]; 8.39 (active) in assay [4]; 1.49 (inactive) in [5]; 1.38 (inactive) in [6]; 0.127 in [7]. Besides, the z-score in assay [8] is 2.27 (inactive); in assay [9], 0.837 (inactive); in assay [10] it was -0.887; in [11] it was 2.47; in [12], -0.0706; in assay [13], 1.35. Further, the z-score in assay [14] is -0.65; in assay [15] it was 0.414; in assay [16] it was -0.627; in assay [17] it was -0.0258 (inactive); in [18] it was -1.02; in assay [19], -0.531. Also, the z-score in assay [20] was 1.73 (inactive). In [2], the composite z-score was -0.271.

(Values after PubChem BioAssay.)
